TDP1 cell noCPT = qHTS for Inhibitors of human tyrosyl-DNA phosphodiesterase 1 (TDP1): qHTS in cells in absence of CPT | Potency, µM (highest dose often 46.2 µM), inactives show at the top dose activity change, negative = growth inhibition, usual class: inhibitors | AID 686978, 2013 | 420,000 compounds, 15% hits | DT40 Tdp1-/- hTDP1 cells, no CPT, ATP luminescence, 48 h; note: potency is the fitted concentration of half-maximal effect; nearly all actives have a fitted effect of over 55% in size
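Chicken DT40 Tdp1-/- cells stably complemented with human TDP1 were seeded at 400 cells/well with DMSO in place of 20 nM camptothecin. After compound pinning, cells grew at least 48 hr at 37 °C; viability read by CellTiter-Glo luminescence.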
HT1080-NT tox = qHTS for induction of synthetic lethality in tumor cells producing 2HG: qHTS for the HT-1080-NT fibrosarcoma cell line. HT-1080-NT fibrosarcoma viability, CellTiter-Glo ATP luminescence, 48 h. 360,000 compounds, 1.6% hits. AID 686970, 2013. Potency, µM (top dose mostly 46.1 µM), inactives show top-dose activity, negative = less viability, hits mostly cytotoxic;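 note: NT is the 2HG producing partner of a matched IDH1 knockdown line; potency is the fitted concentration of half-maximal effect; 0% = DMSO-treated cells and -100% = media-only wells without cells; nearly all actives have a fitted effect of over 55% in size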
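Fibrosarcoma NT cells, 750 per well in 5% FBS RPMI, were exposed to compound for 48 hours. Viability: CellTiter-Glo luminescence.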
DT40 TDP1 CPT = qHTS for Inhibitors of human tyrosyl-DNA phosphodiesterase 1 (TDP1): qHTS in cells in presence of CPT; chicken DT40 Tdp1-/-;hTDP1 cells + 20 nM CPT, ATP luminescence, 48 h; Potency, µM (highest dose often 46.2 µM), without a hit: top-dose activity change, negative = growth inhibition, actives largely listed as inhibitors; 420,000 compounds, 12% hits; AID 686979, 2013; note: potency is the fitted concentration of half-maximal effect; nearly all actives have a fitted effect of over 55% in size
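Cell growth measured by CellTiter-Glo luminescence after a minimum 48 h, 37 C compound exposure with 20 nM CPT in Tdp1-knockout DT40 cells stably expressing hTDP1, seeded 400/well; qHTS titration format.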
IL1B secr inh = qHTS for Inhibitors of Inflammasome Signaling: IL-1-beta AlphaLISA Primary Screen | THP-1 LPS/ATP IL-1B secretion, AlphaLISA, 16 h; active compounds read low | activity change, % at 57.5 µM | 360,000 compounds, 4.7% hits; in the data active = activity change below about -50%; inconclusive = mostly about -30% to -49%
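THP-1 cells pretreated 1 hr with compounds (up to 57.5 uM final), then stimulated with LPS (250 ng/mL final) plus ATP (1.25 mM final); secreted IL-1B measured by AlphaLISA after 16 hr, decreased signal indicating inhibition.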
HT1080 IDH1KD tx = qHTS for induction of synthetic lethality in tumor cells producing 2HG: qHTS for the HT-1080-IDH1KD cell line. 360,000 compounds, 2% hits. Potency, µM (series often up to 46.1 µM), without a hit: at the top dose activity, negative = toxicity, most hits filed as cytotoxic. HT-1080 IDH1 knockdown viability, ATP luminescence, 48 h;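 note: potency is the fitted concentration of half-maximal effect; 0% = DMSO wells and -100% = cell-free medium wells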
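Cytotoxicity counter-line: IDH1KD HT-1080, 48 h, CellTiter-Glo. Curves classed by r2, magnitude and activity.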
* hit, by the source's call; ? = inconclusive; . = no result given; ! = not active in a repeat; [ ] = dose if it differs, or a comment. Hits are enriched below; roughly 19% of the tested compounds scored in any of these assays. Unless noted, calls come from the whole dose curve; as a rule, active = well fitted curve in the direction sought with a large enough effect; inconclusive = small, poorly fitted or top-dose-only effect, or another doubt; inactive = no such curve, though single readings can be large; an effect the other way counts as inactive or inconclusive. Unless noted, % is set by controls: 0 for no effect and ±100 for the full control effect.

SMILES | TDP1 cell noCPT | HT1080-NT tox | DT40 TDP1 CPT | IL1B secr inh | HT1080 IDH1KD tx
Cc1ccc(Cl)cc1N1CCN(C(=O)c2cnn(C)c2C2CCN(C(=O)OC(C)(C)C)CC2)CC1 | 5.8µM* | . | 6.5µM* | . | .
CCCN(C(=O)CSc1ncccn1)C1CCS(=O)(=O)C1 (stereo unspecified) | 23% | 8% | 0% | 5 | 10%
COc1ccc(C(=O)NC2CCCc3ccccc32)c(OC)c1OC (stereo unspecified) | 21µM* | ? | 18µM* | 13 | ?
CSc1sccc1/C=C(/C#N)C(=O)c1ccco1 | 1% | ? | 18% | -3 | ?
CCC1(C2CCN(Cc3cccc(Cl)c3)CC2)NC(=O)N(CC2COc3ccccc3O2)C1=O (stereo unspecified) | ? | . | -4%[9.04 µM] | . | .
COc1ccc(-c2oc3ccc(-c4ccc(OC)nc4)cc3c2-c2ccc(OC)cc2)cc1 | 15µM* | 6% | ? | -7 | 3%
NC1=NC2=C(CCCC2)C2(CCCCC2)S1 | ? | ? | ? | -65* | ?
COc1ccc(/C=C/c2nnc(NC(=O)CSc3ccc(Cl)cc3)s2)cc1 | 16µM* | 0% | 6.5µM* | 7 | -11%
O=C1NC[C@@H](CCCCN2C[C@H](Cc3ccc(O)cc3)N(CC3CCCCC3)C(=O)C2=O)N(Cc2ccccc2)C1=O | -1% | 18% | 12% | -4 | ?
COc1cc(NC(=O)CSc2ccc(-c3ccccn3)nn2)cc(OC)c1 | ? | -18% | ? | 47 | ?
CCN(CC)c1ccc(/C=C2\C(=O)N(c3nnc(C)c(=O)[nH]3)N=C2C)cc1 | 18µM* | ? | 13µM* | -98* | ?
COCOCCn1cc(CN2CCS(=O)(=O)N(Cc3ccc(-c4ccc(OC)nc4)cc3)C(C)C2=O)nn1 (stereo unspecified) | -19% | -2% | -13% | -2 | -3%
O=C(Nc1cccc(Oc2ccccc2)c1)C1Cc2c(-c3ccc4c(c3)OCO4)ccnc2O1 (stereo unspecified) | ? | ? | ? | -4 | ?
O=C(Nc1ccc(Cl)cn1)c1ccc(Br)c(S(=O)(=O)N2CCCCC2)c1 | ? | 1% | 23µM* | -7 | 16%
COc1ccc(/C=C/C(=O)NC(=S)Nc2cc([N+](=O)[O-])ccc2O)cc1OC | -11% | 6% | -15% | -6 | 10%
C[C@@H]1CCCCO[C@@H](CN(C)C(=O)c2ccncc2)[C@@H](C)CN([C@H](C)CO)C(=O)c2cc(NC(=O)Cc3ccccc3)ccc2O1 | -7% | 2% | -3% | -12 | 1%
CCn1ncc(Br)c1C(=O)Nc1ccccc1C(=O)OC | -19% | 1% | -13% | 33 | 2%
CCOC(=O)N1CCC(n2c(SCC(=O)c3ccccc3)nc3ccsc3c2=O)CC1 | 2.9µM* | 1% | 2.6µM* | -16 | 10%
COc1cccc(/C=N/NC(=O)CSc2ccccc2C)c1OC | -15% | 13% | 4% | 18 | 1%
Cn1c(=O)oc2cc(S(=O)(=O)N3CCC(C(=O)N4CCN(c5ccccc5F)CC4)CC3)ccc21 | 18µM* | . | ? | . | .
CC(=O)Nc1ccc(/C(C)=N/Nc2nc(Nc3ccccc3)nc(N3CCOCC3)n2)cc1 | 7.3µM* | ? | 5.2µM* | -25 | ?
N#CCCn1c(=O)c(-c2cc(F)cc(F)c2)nc2cnc(OCc3ccccc3)nc21 | ? | . | -26% | . | .
CNc1cccc2c1C(=O)c1ccccc1C2=O | ? | -1% | -23% | -52* | -1%
CCOc1ccc(NC(=O)COc2ccc(C(=O)NCc3cccc(OC)c3)cc2OC)cc1 | ? | 0% | ? | 2 | 1%
CCN(Cc1nc2ccccc2c(=O)[nH]1)C(=O)c1cccc(OCc2c(C)noc2C)c1 | 16µM* | ? | ? | 23 | ?
SMILES | TDP1 cell noCPT | HT1080-NT tox | DT40 TDP1 CPT | IL1B secr inh | HT1080 IDH1KD tx
O=C1[C@H]2[C@@H](c3ccc(Cl)cc3)N3C(=O)N(c4cccc(F)c4)C(=O)[C@@]3(Cc3ccc(Cl)cc3)[C@H]2C(=O)N1C1CCCCC1 | 16µM* | -1% | ? | 4 | 1%
O=C(COC(=O)c1n[nH]c2ccccc12)Nc1ccccc1 | -8% | -1% | 8% | -11 | 24%
Cc1ccc(CNC(=O)C2COc3ccccc3C2)cc1 (stereo unspecified) | -22% | . | 0% | . | .
CC/C(=C\c1oc2cc3ccccc3cc2[n+]1CC)Nc1ccccc1 | 13µM* | -29% | 4.6µM* | -107* | ?
COc1ccc(-n2c(SCC(=O)NCc3ccc(C)cc3)nc3n[nH]c(C)c3c2=N)cc1 | 4.1µM* | . | 6.5µM* | . | .
CCCN1CNc2c(c(=O)[nH]c(=S)n2CCc2ccc(C)cc2C)C1 | ? | 14% | ? | . | 2%
O=C(NCc1ccc2c(c1)CCN2C(=O)c1ccncc1)c1cccc(Cl)c1 | ? | . | 21µM* | . | .
OC(CSc1ccccc1)CN1CCN(c2ccc(Cl)cc2)CC1 (stereo unspecified) | 21µM* | -9% | ? | ? | 1%
Cc1ccccc1C1(CC(=O)N2CC3CC4CC(C3)CC2C4)CC(=O)N(Cc2cccnc2)C1=O (stereo unspecified) | ? | . | -8%[9.04 µM] | . | .
Cc1cc(=O)c2c(O)c3c(O)cc(=O)c4c3c3c(cc(O)c1c23)C(C)(C)C=4O | 0.73µM* | . | 1µM*! | . | .
Cc1cccc(C(=O)Nc2cc3c(cc2C)n(C)c(=O)n3C)c1 | -5% | . | -1% | . | .
Cc1ccnc(NCc2cc(Cl)cc(Cl)c2O)c1 | -17% | -15% | -6% | 16 | -8%
CNCc1ccc(OCc2ccccc2)c(OC)c1 | -11% | -18% | -20% | -14 | -1%
O=C(NC12CC3CC(CC(C3)C1)C2)C1CC(=O)N(c2ccccc2)C1 (stereo unspecified) | -28% | -1% | -19% | 13 | -2%
COc1ccc(CCNC(=O)c2ccc(CNS(=O)(=O)c3cccc(Cl)c3)cc2)cc1OC | 23µM* | -20% | ? | -12 | -17%
CN(C)/C=C/C(=O)c1ccc(Cl)c([N+](=O)[O-])c1 | ? | 5% | -8% | -96* | -4%
COc1ccccc1C(=O)NNC(=O)c1ccc2ccccc2c1O | ? | ? | ? | 71 | ?
COc1cc(F)ccc1-c1cc(C(=O)NCc2cc(C(F)(F)F)cc(C(F)(F)F)c2)[nH]n1 | -16% | 2% | ? | 24 | ?
[N-]=[N+]=NC[C@H](Cc1ccccc1)N1CC[C@@H](NC(=O)OCc2ccccc2)CCC1=O | 16µM* | -7% | ? | 18 | -6%
Cn1nc(C(=O)OCC(=O)c2ccc(Cl)cc2)c2ccccc2c1=O | 6% | 6% | 2% | 19 | 7%

Compound activity as filed in PubChem BioAssay.
